The source of these data is PubChem BioAssay (EPA / NIEHS).

The nature of assay [1]: ATG_GLI_CIS: Attagene CIS-FACTORIAL HepG2 Assay for human Zinc Finger Protein GLI1 (AID 2282945). To be noted: HepG2, Attagene cis-factorial reporter mRNA, GLI element; actives raise or lower the signal. The method in brief:
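HepG2 cells transiently transfected with cis-promoter multiplexed reporter units report endogenous transcription factor activity. After 24 h chemical exposure, reporter mRNA was quantified by RT-PCR, 6-FAM labelling, HpaI digestion and capillary electrophoresis, with bidirectional fitting against DMSO.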

Assay [2] deals with Bile acid receptor (Homo sapiens) (UniProt Q96RI1). Description: ATG_IR1_CIS: Attagene CIS-FACTORIAL HepG2 Assay for human Nuclear Receptor Subfamily 1 Group H Member 4 (NR1H4), IR1 submotif (AID 2282946). To be noted: IR1 reporter transcription, actives raise or lower the signal. The method in brief:
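Readout: reporter transcript levels by RT-PCR with fluorescent capillary electrophoresis, from HepG2 cells transiently transfected with multiplexed cis-regulated reporters and dosed 24 h. Gain- or loss-of-signal fitted versus DMSO negative control.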

Assay [3] can be described thus: ATG_ISRE_CIS: Attagene CIS-FACTORIAL HepG2 Assay for human Interferon Regulatory Factor 1 (IRF1) binding to an Interferon-Stimulated Response Element (ISRE) (AID 2282948). To be noted: HepG2 ISRE cis-reporter (Attagene), mRNA transcription readout; actives raise or lower the signal. The method in brief: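 Signal reflects induction or loss of ISRE-linked reporter mRNA in transiently transfected HepG2 cells after a 24 h treatment, detected by fluorescent RT-PCR fragments on capillary electrophoresis and normalised to DMSO.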

The nature of assay [4]: ATG_M_32_CIS: Attagene CIS-FACTORIAL HepG2 Assay for M32 Transcription Factor (Internal Marker) (AID 2282949).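 Also: background control marker of the multiplexed CIS panel rather than a real target.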 To be noted: HepG2 Attagene cis-factorial M32 reporter, mRNA; actives raise or lower the signal. The essentials: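 HepG2 human liver cells transiently transfected with cis-promoter-driven multiple reporter transcription units, dosed 24 h. Reporter mRNA quantified by RT-PCR, FAM-labelled primer extension, HpaI digest and capillary electrophoresis; bidirectional fit versus DMSO baseline.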

The nature of assay [5]: ATG_M_06_CIS: Attagene CIS-FACTORIAL HepG2 Assay for M06 Transcription Factor (Internal Marker) (AID 2282950). Conditions: HepG2 Attagene CIS-FACTORIAL M06 internal marker reporter; actives raise or lower the signal. The essentials:
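HepG2 liver cells, 24 h exposure. Reporter transcripts from transfected cis-element constructs quantified by RT-PCR/capillary electrophoresis fluorescence. Bidirectional curve fit against DMSO.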

The target in assay [6] is Hypoxia-inducible factor 1-alpha (Homo sapiens) (UniProt Q16665). The assay is described as follows: ATG_HIF1a_CIS: Attagene CIS-FACTORIAL HepG2 Assay for human Hypoxia Inducible Factor 1 (HIF1A) (AID 2282951). To be noted: HepG2 Attagene cis-factorial HIF1a reporter transcription; actives raise or lower the signal. The essentials: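 Transient MRTU transfection of human HepG2 liver cells, 24 h compound treatment, then total RNA isolation, oligo(dT) reverse transcription, PCR amplification, fluorescent labelling and capillary electrophoresis of reporter fragments. Gain or loss relative to DMSO.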
Chain of Hypoxia-inducible factor 1-alpha (Homo sapiens) (Q16665 whole entry, looked up, the tested form may be a part): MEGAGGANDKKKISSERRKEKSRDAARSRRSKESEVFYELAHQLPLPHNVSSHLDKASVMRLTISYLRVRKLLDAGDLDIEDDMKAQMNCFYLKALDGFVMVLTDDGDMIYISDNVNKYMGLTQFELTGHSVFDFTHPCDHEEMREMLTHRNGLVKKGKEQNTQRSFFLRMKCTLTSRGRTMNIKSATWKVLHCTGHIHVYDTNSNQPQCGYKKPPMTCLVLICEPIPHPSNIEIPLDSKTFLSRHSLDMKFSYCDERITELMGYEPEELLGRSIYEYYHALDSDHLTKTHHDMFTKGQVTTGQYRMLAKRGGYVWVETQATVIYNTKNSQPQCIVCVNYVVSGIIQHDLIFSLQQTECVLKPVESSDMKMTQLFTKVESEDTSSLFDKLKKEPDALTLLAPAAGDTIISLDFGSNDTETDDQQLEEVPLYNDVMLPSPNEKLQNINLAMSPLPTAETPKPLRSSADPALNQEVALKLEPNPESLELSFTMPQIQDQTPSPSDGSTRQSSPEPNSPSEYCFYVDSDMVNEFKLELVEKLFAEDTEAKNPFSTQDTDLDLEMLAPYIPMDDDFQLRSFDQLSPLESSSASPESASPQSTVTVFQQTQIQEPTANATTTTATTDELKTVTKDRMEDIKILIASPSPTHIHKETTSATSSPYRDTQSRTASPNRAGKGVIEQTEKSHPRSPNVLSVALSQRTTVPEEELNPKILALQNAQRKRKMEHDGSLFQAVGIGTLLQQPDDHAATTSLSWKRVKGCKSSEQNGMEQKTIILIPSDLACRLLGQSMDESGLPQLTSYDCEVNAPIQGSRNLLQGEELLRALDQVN

Assay [7] deals with Hepatocyte nuclear factor 6 (Homo sapiens) (UniProt Q9UBC0). Description: ATG_HNF6_CIS: Attagene CIS-FACTORIAL HepG2 Assay for human Hepatocyte Nuclear Factor 6 (HNF6) (AID 2282952). Conditions: HepG2 Attagene cis-factorial HNF6 reporter transcription; actives raise or lower the signal. The method in brief:
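Endogenous factor activity read in transiently transfected HepG2 via promoter-regulated reporter transcripts. RNA harvested 24 h post-dosing, reverse-transcribed, PCR-amplified, FAM-labelled, HpaI-digested and resolved by capillary electrophoresis; fitted in both directions against DMSO.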

Assay [8] has as its target Heat shock factor protein 1 (Homo sapiens) (UniProt Q00613). The assay is described as follows: ATG_HSE_CIS: Attagene CIS-FACTORIAL HepG2 Assay for human Heat Shock Transcription Factor 1 (HSE) (AID 2282953). To be noted: HepG2 HSE cis-reporter, Attagene RNA transcription; actives raise or lower the signal. The method in brief:
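Endogenous transcription factor activity captured via cis-promoter reporter units transfected into HepG2; treatment lasted 24 h. Fluorescence intensity of reporter fragments analysed with bidirectional curve fitting, DMSO baseline.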

The nature of assay [9]: ATG_MRE_CIS: Attagene CIS-FACTORIAL HepG2 Assay for human Metal Responsive Element (MRE) (AID 2282954). To be noted: HepG2 MRE cis-reporter transcription, Attagene multiplex; actives raise or lower the signal. The essentials: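 Cells were transfected with cis-promoter reporter transcription units, then dosed for 24 h. RNA was reverse-transcribed, amplified, fluorescently labelled and resolved by capillary electrophoresis, and activity was fitted in both directions relative to DMSO.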

Assay [10] is described as follows: ATG_GRE_CIS: Attagene CIS-FACTORIAL HepG2 Assay for human Glucocorticoid Response Elements (GRE) (AID 2282947). To be noted: HepG2 GRE cis-reporter, Attagene multiplex mRNA; actives raise or lower the signal. The method in brief: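 Cells (HepG2) bearing transfected cis-promoter reporter transcription units were treated with chemical for 24 hours. Reporter mRNA was measured via RT-PCR with capillary electrophoresis, and activity was fitted in both directions relative to DMSO.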

The source made the active and inactive calls. The calls were made as follows: active = hit-call score of the fitted dose curve at least 0.9, where 1 is the maximum; inactive = score below 0.9.

Chain of Bile acid receptor (Homo sapiens) (Q96RI1 whole entry, looked up): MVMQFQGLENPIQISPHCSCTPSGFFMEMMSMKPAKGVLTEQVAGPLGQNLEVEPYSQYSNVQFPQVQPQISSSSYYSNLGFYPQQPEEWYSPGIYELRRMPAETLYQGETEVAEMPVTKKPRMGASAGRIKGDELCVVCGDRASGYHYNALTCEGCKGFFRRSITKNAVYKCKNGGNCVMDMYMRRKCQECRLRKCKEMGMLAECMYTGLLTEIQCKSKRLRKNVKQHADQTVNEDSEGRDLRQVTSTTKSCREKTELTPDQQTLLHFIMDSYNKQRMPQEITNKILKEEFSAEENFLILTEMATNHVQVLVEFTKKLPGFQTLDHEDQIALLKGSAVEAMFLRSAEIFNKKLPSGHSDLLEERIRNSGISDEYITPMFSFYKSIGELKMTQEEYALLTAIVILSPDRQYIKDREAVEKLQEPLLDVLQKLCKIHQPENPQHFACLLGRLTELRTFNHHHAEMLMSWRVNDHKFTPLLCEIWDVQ
Chain of Hepatocyte nuclear factor 6 (Homo sapiens) (Q9UBC0 whole entry, looked up): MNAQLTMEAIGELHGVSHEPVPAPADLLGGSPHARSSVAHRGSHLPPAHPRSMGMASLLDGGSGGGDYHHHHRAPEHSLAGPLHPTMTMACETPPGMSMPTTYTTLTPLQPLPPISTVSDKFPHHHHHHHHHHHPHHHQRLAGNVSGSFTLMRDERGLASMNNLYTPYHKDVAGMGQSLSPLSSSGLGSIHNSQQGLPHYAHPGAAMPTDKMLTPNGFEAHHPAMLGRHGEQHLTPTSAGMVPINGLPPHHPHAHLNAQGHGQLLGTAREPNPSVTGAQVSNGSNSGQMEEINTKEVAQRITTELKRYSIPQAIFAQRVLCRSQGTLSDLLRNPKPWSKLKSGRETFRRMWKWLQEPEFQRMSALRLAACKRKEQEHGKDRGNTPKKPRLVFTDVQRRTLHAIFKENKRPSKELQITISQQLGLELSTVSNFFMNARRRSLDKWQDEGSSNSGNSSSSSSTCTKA
Chain of Heat shock factor protein 1 (Homo sapiens) (Q00613 whole entry, looked up, the tested form may be a part): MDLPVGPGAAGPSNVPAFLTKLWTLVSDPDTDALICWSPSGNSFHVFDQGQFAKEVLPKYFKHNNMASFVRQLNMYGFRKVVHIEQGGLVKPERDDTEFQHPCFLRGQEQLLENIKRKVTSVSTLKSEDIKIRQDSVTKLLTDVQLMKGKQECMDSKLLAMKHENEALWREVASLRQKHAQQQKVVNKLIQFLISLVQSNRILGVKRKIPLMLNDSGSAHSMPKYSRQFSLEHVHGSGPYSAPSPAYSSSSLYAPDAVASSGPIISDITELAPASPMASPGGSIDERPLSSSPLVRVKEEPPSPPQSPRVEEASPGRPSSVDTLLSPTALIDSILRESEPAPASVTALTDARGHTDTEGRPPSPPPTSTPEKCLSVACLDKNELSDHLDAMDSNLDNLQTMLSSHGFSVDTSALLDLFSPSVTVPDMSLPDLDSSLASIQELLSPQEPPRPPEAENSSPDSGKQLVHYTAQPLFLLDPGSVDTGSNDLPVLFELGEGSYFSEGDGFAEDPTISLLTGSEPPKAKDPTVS

As for `CC12CCC(C1)C(C)(C)C2O` (stereo not drawn), the result in assay [1], in assay [2], in assay [3], in assay [4], in assay [5] and in assay [6] was inactive. Moreover, the outcome in assay [7], in [8] and in [9] was inactive.
Regarding `CCCCCCC(O)CCOC(C)=O` (stereo not drawn), the molecule was classed as inactive in assay [1], in assay [2], in assay [3], in assay [4], in assay [5] and in [6]. Moreover, the molecule was called inactive in assay [7], in [8] and in assay [9].
For `CCCCCc1cccc(=O)o1`, the molecule was called inactive in assay [1], in assay [2], in [3], in assay [4], in assay [5] and in assay [6]. The molecule was classed as inactive in assay [7], in [8] and in assay [9].
By AC50 is commonly meant the concentration at which the activity in the assay is half-maximal. For `CCCCCC(=O)O[C@]1(C(C)=O)CC[C@H]2[C@@H]3CCC4=CC(=O)CC[C@]4(C)[C@H]3CC[C@@]21C`, the AC50 is 57.7 µM (active) in [1]; 55.1 µM (active) in [10]; 16.3 µM (active) in assay [3]; 33.2 µM (active) in assay [6]; 32 µM (active) in assay [8]; 13 µM (active) in assay [9]. Moreover, the outcome in assay [2], in [4], in [5] and in assay [7] was inactive.
With `CC1=CCC(C(C)(C)O)CC1` (stereo not drawn), the call in assay [1], in [2], in assay [3], in assay [4], in [5] and in [6] was inactive. Also, the outcome in assay [7], in assay [8] and in assay [9] was inactive.
Regarding `C=CC(=O)OCC(CO)(COC(=O)C=C)COC(=O)C=C`, the outcome in [1], in assay [10], in [5], in [6] and in assay [7] was inactive. For the same molecule, the AC50 is 26 µM (active) in assay [2]; 7.12 µM (active) in assay [3]; 122 µM (active) in [4]; 161 µM (active) in assay [8]; 5.67 µM (active) in assay [9].
Take `O=C1OCc2ccccc21`: the outcome in [1], in assay [2], in assay [10], in assay [3], in assay [4] and in [5] was inactive. In addition, the outcome in assay [6], in assay [7], in assay [8] and in [9] was inactive.
Take `CC1=C(C=O)C(C)(C)CCC1`: the molecule was classed as inactive in assay [1], in assay [2], in [10], in assay [3], in assay [4] and in assay [5]. Further, the outcome in assay [6], in [7], in assay [8] and in assay [9] was inactive.
In the case of `CC(C)(C)c1cc(CCC(=O)OCCSCCOC(=O)CCc2cc(C(C)(C)C)c(O)c(C(C)(C)C)c2)cc(C(C)(C)C)c1O`, the call in assay [1], in assay [2], in assay [10], in assay [3], in [4] and in assay [5] was inactive. Also, the molecule was called inactive in assay [6], in assay [7], in assay [8] and in assay [9].
For the molecule `C[C@H](CCC(=O)O)[C@H]1CC[C@H]2[C@@H]3CC[C@@H]4C[C@H](O)CC[C@]4(C)[C@H]3CC[C@]12C`, the call in assay [1], in assay [2], in [10], in [4] and in assay [5] was inactive. Moreover, the AC50 is 27.4 µM (active) in [3], 146 µM (active) in assay [7], 25.6 µM (active) in assay [8] and 26.4 µM (active) in [9].
For the molecule `CCCCCCOC(C)=O`, the molecule was classed as inactive in assay [1], in [2], in assay [10], in assay [3], in assay [4] and in assay [5]. Also, the result in assay [6], in assay [7] and in assay [9] was inactive.
With `CCC(=O)OC(C)(C)C1CC=C(C)CC1` (stereo not drawn), the call in assay [1], in [2], in [3], in assay [4], in [5] and in assay [6] was inactive. Further, the molecule was classed as inactive in assay [7], in assay [8] and in assay [9].
As to `CCC(=O)OC/C=C(\C)CCC=C(C)C`, the call in assay [1], in assay [2], in assay [10], in [3], in assay [4] and in assay [5] was inactive. Besides, the call in assay [6], in assay [7], in assay [8] and in assay [9] was inactive.
